Reference: PubChem BioAssay (NCATS)
Inconclusive results are not listed. Activity calls are given as the source filed them. Calls come from the whole dose curve; as a rule, active = well fitted curve in the direction sought with a large enough effect; inconclusive = small, poorly fitted or top-dose-only effect, or another doubt; inactive = no such curve, though single readings can be large; an effect the other way counts as inactive or inconclusive.

Legend:
Es-2 = assay: Primary qHTS to identify gynecologic anti-cancer compounds using libraries of approved drugs and bioactive compounds (AID 1345084); conditions: Gynecologic cancer cell panel viability, ATPlite luminescence, 48 h; series mostly up to 57.5 µM; note: nearly all actives have a fitted effect of over 55% in size; note: potency is the fitted concentration of half-maximal effect
Outline: (§1)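 In this quantitative HTS, cell killing is estimated from loss of ATP-dependent luciferase light. Cells see five compound concentrations over a 48 h exposure.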

HeLa = assay: as above; conditions: Gynecologic cancer cell panel viability, ATPlite luminescence, 48 h; series mostly up to 57.5 µM
Outline: as §1

Hek293T = assay: as above; conditions: Gynecologic cancer cell panel viability, ATPlite luminescence, 48 h, control line for the selectivity index; series mostly up to 57.5 µM
Outline: as §1

JEG-3 = assay: as above; conditions: Gynecologic cancer cell panel viability, ATPlite luminescence, 48 h; series mostly up to 57.5 µM
Outline: as §1

OV90 = assay: as above; conditions: Gynecologic cancer cell panel viability, ATPlite luminescence, 48 h; series mostly up to 57.5 µM
Outline: as §1

PA-1 = assay: as above; conditions: Gynecologic cancer cell panel viability, ATPlite luminescence, 48 h; series mostly up to 57.5 µM
Outline: as §1

Tov-21-G = assay: as above; conditions: Gynecologic cancer cell panel viability, ATPlite luminescence, 48 h; series mostly up to 57.5 µM
Outline: as §1

Tov112D = assay: as above; conditions: Gynecologic cancer cell panel viability, ATPlite luminescence, 48 h; series mostly up to 57.5 µM
Outline: as §1

SKOV3 = assay: as above; conditions: Gynecologic cancer cell panel viability, ATPlite luminescence, 48 h; series mostly up to 57.5 µM
Outline: as §1

[1] = Drug repurposing screens with cells derived from glioblastoma tumor samples (AID 1345199); conditions: GBM patient neurospheres viability, ATP luminescence, 48 h; note: nearly all actives have a fitted effect of over 40% in size; note: potency is the fitted concentration of half-maximal effect
Outline: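 Four patient lines of CD133+ GBM neurospheres were screened at several concentrations; hits were retested in those lines plus three slower-growing GBM lines, using 48-hour treatment and ATP-based viability.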

[2] = qHTS assay to identify inhibitors of the type 1 interferon - major histocompatibility complex class I in skeletal muscle: Counter screen cell viability and HiBit confirmation (AID 1347412); conditions: iHSKM muscle cells + IFN-b, HiBiT or CellTiter-Glo, 24 h, at 45.9 µM (top of the series); note: nearly all actives have a fitted effect of over 60% in size
Outline: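 Luminescence read-out: Nano-Glo HiBiT lytic signal from C-terminally HiBiT-tagged HLA-B in CRISPR-edited human myoblasts, plus CellTiter Glo ATP as viability counter screen. IFN-beta 4.0 ng/ml; 24 hrs treatment at 37 C, 5% CO2.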

[3] = at 45.9 µM (top of the series), tumour line B
[4] = at 46.1 µM (top of the series), tumour line C
[5] = at 45.9 µM (top of the series), tumour line D
% is set by controls: 0 for no effect and ±100 for the full control effect.

COC(=O)N1CCN(Cc2cccc(NC(=O)Nc3ccc(C)nc3)c2F)CC1
inactive: Potency (Es-2) | Potency (HeLa) | Potency (Hek293T) | Potency (JEG-3) | Potency (OV90) | Potency (PA-1) | Potency (Tov-21-G) | Potency (Tov112D)

NC(=O)c1noc([C@H](CCCC2CCCCC2)CC(=O)NO)n1
inactive: Potency (Es-2) | Potency (HeLa) | Potency (Hek293T) | Potency (JEG-3) | Potency (OV90) | Potency (Tov-21-G) | Potency (Tov112D)

COc1nccc(-c2c(-c3ccc(F)cc3)ncn2C2CCNCC2)n1
inactive: Potency (Es-2) | Potency (HeLa) | Potency (Hek293T) | Potency (JEG-3) | Potency (SKOV3) | Potency (Tov112D)

CS(=O)(=O)c1ccc(C2=C(c3ccccc3)C(=O)OC2)cc1
inactive: Potency (Es-2) | Potency (HeLa) | Potency (Hek293T) | Potency (JEG-3) | Potency (OV90) | Potency (PA-1) | Potency (Tov-21-G) | Potency (Tov112D) | activity, negative = cell killing [1, 3] -11.3% | activity, negative = cell killing [1, 4] -14.3%

Nc1[nH]nc2nnc(-c3c(-c4ccccc4)nn4ccccc34)cc12
inactive: Potency (Es-2) | Potency (HeLa) | Potency (Hek293T) | Potency (OV90) | Potency (PA-1) | Potency (SKOV3) | Potency (Tov-21-G) | Potency (Tov112D)

CN(C)CCCNC(=O)c1ccc(-c2cc(O)c3ncccc3c2)cc1
inactive: Potency (Es-2) | Potency (HeLa) | Potency (Hek293T) | Potency (JEG-3) | Potency (SKOV3)

CN(C)c1nc(Cc2ccc(NC(=O)c3ccc(C(F)(F)F)cc3)cc2)nc(N(C)C)c1CC(=O)O
inactive: Potency (Es-2) | Potency (HeLa) | Potency (Hek293T) | Potency (JEG-3) | Potency (OV90) | Potency (PA-1) | Potency (Tov-21-G) | Potency (Tov112D)

CN1CCN(c2cccc(Nc3nc4c(-c5ccc(S(C)(=O)=O)cc5)cccn4n3)c2)CC1
inactive: Potency (Es-2) | Potency (HeLa) | Potency (Hek293T) | Potency (JEG-3) | Potency (OV90) | Potency (PA-1) | Potency (Tov112D)
active: Potency (SKOV3) 2820 nM

CCN1CCC(n2cc(CNc3cc(Cl)c4ncc(C#N)c(Nc5ccc(F)c(Cl)c5)c4c3)nn2)CC1
inactive: Potency (Es-2) | Potency (HeLa) | Potency (Hek293T) | Potency (JEG-3) | Potency (OV90) | Potency (PA-1) | Potency (Tov-21-G) | Potency (Tov112D)

c1cc(OCCN2CCCCC2)cc(-c2n[nH]c3ccc(-c4ncn[nH]4)cc23)c1
inactive: Potency (Es-2) | Potency (HeLa) | Potency (Hek293T) | Potency (JEG-3) | Potency (OV90) | Potency (PA-1) | Potency (Tov-21-G) | Potency (Tov112D)

COc1ccnc(CS(=O)c2nc3ccc(OC(F)F)cc3[nH]2)c1OC (stereo not given)
inactive: Potency (Es-2) | Potency (HeLa) | Potency (Hek293T) | Potency (JEG-3) | Potency (PA-1) | Potency (SKOV3) | Potency (Tov-21-G) | Potency (Tov112D) | activity, negative = cell killing [1, 3] -25.5% | activity, negative = cell killing [1, 5] -22.5% | activity, negative = cell killing [1, 4] -15.1%

O=C(CCCN1CCN(c2ccc(F)cc2)CC1)NC1c2ccccc2CSc2ccccc21 (stereo not given)
active: Potency ([1]; tumour line A) 3980 nM
inactive: Potency (Es-2) | Potency (HeLa) | Potency (Hek293T) | Potency (JEG-3) | Potency (PA-1) | Potency (SKOV3) | Potency (Tov-21-G) | Potency (Tov112D) | activity, negative = cell killing [1, 3] -21% | activity, negative = cell killing [1, 5] -27.4%

Nc1ccc(-c2ccc3ncc4ccc(=O)n(-c5cccc(C(F)(F)F)c5)c4c3c2)cn1
active: Potency (Es-2) 316 nM | Potency (HeLa) 2510 nM | Potency (Hek293T) 316 nM | Potency (JEG-3) 8910 nM | Potency (Tov-21-G) 17800 nM

CCCCn1c(=O)n(Cc2ccccc2F)c(=O)c2[nH]c(Cc3ccc(NC(C)=O)cc3)nc21
inactive: Potency (Es-2) | Potency (HeLa) | Potency (Hek293T) | Potency (JEG-3) | Potency (OV90) | Potency (PA-1) | Potency (Tov-21-G) | Potency (Tov112D)

C[C@@H](NC(=O)c1ncnc(N)c1Cl)c1ncc(C(=O)Nc2cc(C(F)(F)F)c(Cl)cn2)s1
inactive: Potency (Es-2) | Potency (HeLa) | Potency (Hek293T) | Potency (JEG-3) | Potency (PA-1) | Potency (Tov112D) | activity change, negative = inhibition ([2]; HiBiT) -24.2% | activity change, negative = inhibition ([2]; Viability) -2.15%
active: Potency (OV90) 10000 nM

CN[C@@H](C)[C@H]1[C@H](O)C[C@@]2(C)[C@@H]3CC[C@H]4C(C)(C)[C@@H](NC)CC[C@@]45C[C@@]35CC[C@]12C
inactive: activity change, negative = cytotoxicity (Es-2) -1.65% [at 11.6 µM] | activity change, negative = cytotoxicity (HeLa) 13.6% [at 11.6 µM] | activity change, negative = cytotoxicity (Hek293T) -11.4% [at 11.6 µM] | activity change, negative = cytotoxicity (JEG-3) 6.85% [at 11.6 µM] | activity change, negative = cytotoxicity (PA-1) -14% [at 11.6 µM] | activity change, negative = cytotoxicity (SKOV3) 0% [at 11.6 µM] | activity change, negative = cytotoxicity (Tov-21-G) -6.08% [at 11.6 µM] | activity change, negative = cytotoxicity (Tov112D) -2.44% [at 11.6 µM]

O=C1NC(=O)C(c2cnc3ccccn23)=C1c1cn2c3c(cccc13)CN(C(=O)N1CCOCC1)CC2
active: Potency (SKOV3) 1410 nM
inactive: Potency (Es-2) | Potency (HeLa) | Potency (Hek293T) | Potency (JEG-3) | Potency (PA-1) | Potency (Tov112D)

CCN(CCO)CCCOc1ccc2c(Nc3cc(CC(=O)Nc4cccc(F)c4)[nH]n3)ncnc2c1
inactive: Potency (Es-2) | Potency (HeLa) | Potency (Hek293T) | Potency (JEG-3) | Potency (SKOV3) | Potency (Tov-21-G)

COc1cc2ncnc(Nc3cc(Br)c(O)c(Br)c3)c2cc1OC
inactive: Potency (Es-2) | Potency (HeLa) | Potency (Hek293T) | Potency (JEG-3) | Potency (OV90) | Potency (PA-1) | Potency (Tov-21-G) | Potency (Tov112D)

CN1CCC(COc2cnc(-c3cccc(Cn4nc(-c5cccc(C#N)c5)ccc4=O)c3)nc2)CC1
inactive: Potency (Es-2) | Potency (HeLa) | Potency (Hek293T) | Potency (OV90) | Potency (PA-1) | Potency (SKOV3) | Potency (Tov-21-G) | Potency (Tov112D)

Cc1c(C(=O)Nc2ccc(N3C[C@@H](C)O[C@@H](C)C3)nc2)cccc1-c1ccc(OC(F)(F)F)cc1
inactive: Potency (Es-2) | Potency (HeLa) | Potency (Hek293T) | Potency (JEG-3) | Potency (OV90) | Potency (SKOV3) | Potency (Tov-21-G) | Potency (Tov112D)
